Assay results: the supplement of paper PMC11732987, “Enantioselective OTUD7B fragment discovery through chemoproteomics screening and high-throughput optimisation” (Communications Chemistry, 2025)

Tests used:
Assay in all cases: log2 ratio of Biotin-Ahx-Ub-VS probe labelling (fragment/DMSO); higher = less target engagement (more negative = stronger competition), active = hit call of the paper (q ≤ 0.05, log2 ratio ≤ -1)
Conditions in all cases: compound concentration: 200 uM; treatment time: 3 h
[1] = target: T1, USP19 (UniProt O94966)
T1 sequence (whole entry): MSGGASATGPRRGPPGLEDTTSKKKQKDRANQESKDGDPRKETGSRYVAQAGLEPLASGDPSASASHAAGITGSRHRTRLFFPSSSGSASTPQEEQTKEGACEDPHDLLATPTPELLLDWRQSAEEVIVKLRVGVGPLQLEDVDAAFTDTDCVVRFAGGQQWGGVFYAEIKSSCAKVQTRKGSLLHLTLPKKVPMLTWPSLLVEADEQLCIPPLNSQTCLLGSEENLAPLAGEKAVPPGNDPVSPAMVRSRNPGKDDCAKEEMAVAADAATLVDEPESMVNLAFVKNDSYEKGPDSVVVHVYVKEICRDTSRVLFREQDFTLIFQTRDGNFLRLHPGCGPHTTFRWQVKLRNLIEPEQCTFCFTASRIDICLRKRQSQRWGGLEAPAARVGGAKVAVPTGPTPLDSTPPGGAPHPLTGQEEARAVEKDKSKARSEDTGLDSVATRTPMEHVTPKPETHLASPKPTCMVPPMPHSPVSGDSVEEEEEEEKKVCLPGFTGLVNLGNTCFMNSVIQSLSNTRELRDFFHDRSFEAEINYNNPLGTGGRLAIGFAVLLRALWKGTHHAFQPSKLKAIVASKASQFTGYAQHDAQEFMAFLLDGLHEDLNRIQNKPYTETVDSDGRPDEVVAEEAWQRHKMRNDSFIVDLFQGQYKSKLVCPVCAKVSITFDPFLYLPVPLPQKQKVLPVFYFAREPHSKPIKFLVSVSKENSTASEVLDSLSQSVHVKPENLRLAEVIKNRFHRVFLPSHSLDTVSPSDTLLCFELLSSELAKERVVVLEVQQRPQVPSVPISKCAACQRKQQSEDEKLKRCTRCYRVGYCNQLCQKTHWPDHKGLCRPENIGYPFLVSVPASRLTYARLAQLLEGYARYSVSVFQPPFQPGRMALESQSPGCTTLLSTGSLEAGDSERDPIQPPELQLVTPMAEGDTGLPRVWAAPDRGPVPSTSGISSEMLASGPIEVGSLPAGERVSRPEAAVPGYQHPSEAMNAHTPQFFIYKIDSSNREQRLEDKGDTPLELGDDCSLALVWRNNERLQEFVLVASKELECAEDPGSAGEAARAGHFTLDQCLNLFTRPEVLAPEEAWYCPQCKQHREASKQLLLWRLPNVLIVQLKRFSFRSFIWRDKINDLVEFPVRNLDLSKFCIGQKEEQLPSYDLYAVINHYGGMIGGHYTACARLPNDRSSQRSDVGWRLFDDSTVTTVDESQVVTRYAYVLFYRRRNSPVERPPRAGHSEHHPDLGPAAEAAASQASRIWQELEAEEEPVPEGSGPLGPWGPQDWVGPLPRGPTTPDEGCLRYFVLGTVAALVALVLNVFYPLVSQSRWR
In short: (§1)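 Average log2 ratios of fragment over vehicle were obtained by unpaired t-test from global-median-normalised Spectronaut label-free quantities. Proteins with ≥2 unique peptides were included. HEK293T lysate (495 µg per sample) was treated in triplicate with fragment at 200 µM or vehicle for 3 h, then with Biotin-Ahx-Ub-VS at 0.5 µM final for 1 h, and labelled DUBs were NeutrAvidin-enriched and run by diaPASEF LC-MS/MS.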

[2] = target: USP24 (UniProt Q9UPU5)
In short: as §1

[3] = target: T2, USP25 (UniProt Q9UHP3)
T2 sequence (whole entry): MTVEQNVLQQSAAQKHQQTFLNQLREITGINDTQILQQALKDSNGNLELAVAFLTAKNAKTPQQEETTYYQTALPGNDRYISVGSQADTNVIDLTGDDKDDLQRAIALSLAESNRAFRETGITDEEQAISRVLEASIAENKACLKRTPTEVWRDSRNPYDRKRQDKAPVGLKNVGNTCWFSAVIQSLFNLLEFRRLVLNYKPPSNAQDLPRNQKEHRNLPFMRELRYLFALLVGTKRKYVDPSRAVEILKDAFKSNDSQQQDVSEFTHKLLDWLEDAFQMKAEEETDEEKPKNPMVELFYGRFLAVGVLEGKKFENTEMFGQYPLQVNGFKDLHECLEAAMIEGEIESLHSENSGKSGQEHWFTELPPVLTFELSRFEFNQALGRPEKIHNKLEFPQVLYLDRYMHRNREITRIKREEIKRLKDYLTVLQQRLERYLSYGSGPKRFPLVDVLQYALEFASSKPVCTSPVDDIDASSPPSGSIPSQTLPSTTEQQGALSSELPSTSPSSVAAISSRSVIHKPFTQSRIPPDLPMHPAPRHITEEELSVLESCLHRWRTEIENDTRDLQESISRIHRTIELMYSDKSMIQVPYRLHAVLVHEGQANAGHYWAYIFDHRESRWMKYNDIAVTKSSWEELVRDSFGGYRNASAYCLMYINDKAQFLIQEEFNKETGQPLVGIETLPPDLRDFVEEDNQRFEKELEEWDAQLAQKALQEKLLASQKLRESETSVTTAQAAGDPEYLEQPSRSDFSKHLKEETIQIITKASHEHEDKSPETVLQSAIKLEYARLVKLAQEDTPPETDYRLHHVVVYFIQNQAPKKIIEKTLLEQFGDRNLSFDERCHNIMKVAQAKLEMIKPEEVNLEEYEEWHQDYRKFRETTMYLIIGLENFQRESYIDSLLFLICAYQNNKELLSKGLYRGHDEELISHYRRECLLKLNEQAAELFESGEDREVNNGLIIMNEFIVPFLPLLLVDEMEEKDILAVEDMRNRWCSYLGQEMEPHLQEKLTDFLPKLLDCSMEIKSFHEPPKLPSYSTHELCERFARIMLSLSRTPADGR
In short: as §1

[4] = target: T3, USP28 (UniProt Q96RU2)
T3 sequence (whole entry): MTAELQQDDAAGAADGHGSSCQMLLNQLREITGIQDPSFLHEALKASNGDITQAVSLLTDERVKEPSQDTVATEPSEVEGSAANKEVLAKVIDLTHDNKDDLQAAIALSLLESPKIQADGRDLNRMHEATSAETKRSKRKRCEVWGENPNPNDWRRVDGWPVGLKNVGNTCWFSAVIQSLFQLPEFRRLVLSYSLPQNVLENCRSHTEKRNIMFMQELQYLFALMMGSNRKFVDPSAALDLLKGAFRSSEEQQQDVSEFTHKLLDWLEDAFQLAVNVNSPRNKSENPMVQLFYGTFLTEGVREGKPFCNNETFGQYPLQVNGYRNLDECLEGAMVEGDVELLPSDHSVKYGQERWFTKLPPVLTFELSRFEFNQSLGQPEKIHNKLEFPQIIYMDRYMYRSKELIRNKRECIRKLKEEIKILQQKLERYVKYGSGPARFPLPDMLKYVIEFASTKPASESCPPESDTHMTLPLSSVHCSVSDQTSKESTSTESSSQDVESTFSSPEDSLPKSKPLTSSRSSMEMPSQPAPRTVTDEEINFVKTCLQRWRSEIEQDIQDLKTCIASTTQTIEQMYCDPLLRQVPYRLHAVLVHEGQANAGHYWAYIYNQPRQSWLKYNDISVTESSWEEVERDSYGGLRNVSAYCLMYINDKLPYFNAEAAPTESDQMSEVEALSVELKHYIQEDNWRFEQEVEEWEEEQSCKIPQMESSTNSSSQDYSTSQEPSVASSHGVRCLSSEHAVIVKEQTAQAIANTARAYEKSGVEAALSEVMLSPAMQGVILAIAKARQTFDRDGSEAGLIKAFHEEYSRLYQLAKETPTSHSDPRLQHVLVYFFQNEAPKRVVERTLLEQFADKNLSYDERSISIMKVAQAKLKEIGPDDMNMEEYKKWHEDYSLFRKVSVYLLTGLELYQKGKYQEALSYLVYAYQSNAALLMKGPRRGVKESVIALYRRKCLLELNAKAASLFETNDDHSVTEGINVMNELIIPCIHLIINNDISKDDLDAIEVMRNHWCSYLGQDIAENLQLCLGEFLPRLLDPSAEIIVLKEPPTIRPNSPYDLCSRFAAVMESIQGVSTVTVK
In short: as §1

Measured: log2 ratio of Biotin-Ahx-Ub-VS probe labelling

Chain of USP24 (Q9UPU5 whole entry): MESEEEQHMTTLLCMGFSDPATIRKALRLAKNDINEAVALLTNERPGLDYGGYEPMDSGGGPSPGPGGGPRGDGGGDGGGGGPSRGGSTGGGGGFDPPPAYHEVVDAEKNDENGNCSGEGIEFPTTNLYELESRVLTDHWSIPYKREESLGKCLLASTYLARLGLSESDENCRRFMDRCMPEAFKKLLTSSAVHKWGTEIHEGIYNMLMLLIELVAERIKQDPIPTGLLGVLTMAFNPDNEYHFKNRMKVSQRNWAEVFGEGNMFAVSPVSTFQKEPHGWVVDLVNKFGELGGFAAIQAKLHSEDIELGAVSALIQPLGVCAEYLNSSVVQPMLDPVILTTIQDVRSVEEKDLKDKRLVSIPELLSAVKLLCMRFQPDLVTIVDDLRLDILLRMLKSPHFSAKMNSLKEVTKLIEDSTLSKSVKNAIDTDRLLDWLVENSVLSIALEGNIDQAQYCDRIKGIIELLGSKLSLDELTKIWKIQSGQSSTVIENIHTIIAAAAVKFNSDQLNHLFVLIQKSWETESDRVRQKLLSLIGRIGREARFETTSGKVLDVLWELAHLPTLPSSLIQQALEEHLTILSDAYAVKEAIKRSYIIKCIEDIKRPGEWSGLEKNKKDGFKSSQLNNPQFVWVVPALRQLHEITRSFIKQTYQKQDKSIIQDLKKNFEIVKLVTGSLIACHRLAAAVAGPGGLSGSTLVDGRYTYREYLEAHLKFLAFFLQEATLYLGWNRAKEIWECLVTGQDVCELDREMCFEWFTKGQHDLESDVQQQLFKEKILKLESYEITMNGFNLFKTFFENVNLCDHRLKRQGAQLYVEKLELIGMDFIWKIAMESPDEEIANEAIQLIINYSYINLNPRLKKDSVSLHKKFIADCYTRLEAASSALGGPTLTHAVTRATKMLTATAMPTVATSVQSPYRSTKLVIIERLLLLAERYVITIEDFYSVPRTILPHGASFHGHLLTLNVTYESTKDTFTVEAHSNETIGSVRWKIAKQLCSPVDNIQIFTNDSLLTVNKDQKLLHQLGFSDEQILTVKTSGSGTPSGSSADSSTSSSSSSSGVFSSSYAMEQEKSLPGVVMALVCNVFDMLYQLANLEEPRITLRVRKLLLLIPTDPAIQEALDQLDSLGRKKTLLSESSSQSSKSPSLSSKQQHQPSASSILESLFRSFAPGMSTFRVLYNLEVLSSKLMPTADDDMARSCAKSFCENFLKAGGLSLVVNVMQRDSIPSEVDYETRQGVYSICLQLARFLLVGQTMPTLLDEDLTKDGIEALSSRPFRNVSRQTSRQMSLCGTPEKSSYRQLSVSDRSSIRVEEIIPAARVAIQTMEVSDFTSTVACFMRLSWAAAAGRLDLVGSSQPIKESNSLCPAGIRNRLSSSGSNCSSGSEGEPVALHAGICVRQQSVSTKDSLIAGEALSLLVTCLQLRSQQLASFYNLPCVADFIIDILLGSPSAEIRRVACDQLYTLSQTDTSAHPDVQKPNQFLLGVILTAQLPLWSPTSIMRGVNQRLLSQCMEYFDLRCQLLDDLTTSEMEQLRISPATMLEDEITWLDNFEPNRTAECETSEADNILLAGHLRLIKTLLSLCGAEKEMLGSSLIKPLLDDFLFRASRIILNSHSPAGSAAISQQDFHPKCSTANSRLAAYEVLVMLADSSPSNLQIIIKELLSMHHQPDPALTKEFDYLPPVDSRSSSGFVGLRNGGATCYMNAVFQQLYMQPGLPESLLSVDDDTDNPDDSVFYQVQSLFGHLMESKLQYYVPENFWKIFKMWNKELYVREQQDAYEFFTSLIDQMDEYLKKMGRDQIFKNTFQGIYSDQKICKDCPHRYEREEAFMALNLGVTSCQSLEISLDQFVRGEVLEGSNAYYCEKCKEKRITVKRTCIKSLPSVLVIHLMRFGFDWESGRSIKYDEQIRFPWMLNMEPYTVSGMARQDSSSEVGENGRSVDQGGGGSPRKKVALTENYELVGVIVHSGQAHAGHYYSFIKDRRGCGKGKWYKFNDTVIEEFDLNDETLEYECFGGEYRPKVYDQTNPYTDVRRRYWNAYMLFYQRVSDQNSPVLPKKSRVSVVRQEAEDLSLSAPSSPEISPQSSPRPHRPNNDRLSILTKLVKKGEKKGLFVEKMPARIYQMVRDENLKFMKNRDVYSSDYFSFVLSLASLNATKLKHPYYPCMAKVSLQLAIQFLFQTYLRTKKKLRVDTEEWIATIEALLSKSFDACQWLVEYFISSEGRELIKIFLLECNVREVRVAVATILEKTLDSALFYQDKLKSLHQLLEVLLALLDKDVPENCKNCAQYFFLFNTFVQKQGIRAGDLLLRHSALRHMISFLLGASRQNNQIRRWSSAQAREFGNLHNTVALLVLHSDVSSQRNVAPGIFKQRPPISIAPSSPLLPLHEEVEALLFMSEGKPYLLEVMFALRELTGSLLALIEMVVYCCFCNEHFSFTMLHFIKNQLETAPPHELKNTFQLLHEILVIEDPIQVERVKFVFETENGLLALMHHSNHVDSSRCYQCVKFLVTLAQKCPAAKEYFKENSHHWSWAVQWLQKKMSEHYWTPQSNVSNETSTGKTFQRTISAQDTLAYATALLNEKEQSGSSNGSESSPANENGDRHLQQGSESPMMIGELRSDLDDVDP

CN(C)S(=O)(=O)c1ccccc1CNC(=O)CCl
inactive: [1] 0.0268 | [2] -0.108 | [3] -0.258 | [4] -0.239
